Results taken from article PMC12864922, “TDP-43 directly inhibits mRNA accumulation in neurites through modulation of mRNA stability”.
Whole data set: some 9,900 sequences, median “r (bound/input frequency ratio)” near 0.7, cut for the highest 2% near 6.5. The full list was thinned out, with the highest values kept by preference.

B1: ENSMUSG00000022095.41|Fam160b2|101:105 (ssRNA)
RNA: GGGAGUUCUACAGUCCGACGAUCGCUUCGAUAUCCGCAUGCUAUGAGGUUUCAAGGAGGUGCUGGCUCCUAAGGCAGUGGUAUUCUUGGAGCCUUUUAGAGGAGCUAGAGGAUGGCCAGUGAGCGCCUAGAUGCUGCCCUGCAACACAUGCGUGACUAUCUCUGCUAUAUUGUGACCAGGGCCACAACAUGAGACAACUCCAGGGGCCAGGGAGAUGAACUGCUGUCUUUGAGGCUGGCUAAAAAAACAAUCCAGUCCAGAGAGAUGGGGAGGGGGGGAGCAAGAACCCUGUCUGUUACAUUACUCUUGCGGUCGCACUAGUGUGGAAUUCUCGGGUGUCAAGG
B2: ENSMUSG00000031028.396|Tub|202:206 (ssRNA)
RNA: GGGAGUUCUACAGUCCGACGAUCGCUUCGAUAUCCGCAUGCUAUUGACCACUGGCGCUGUGAACACAGGCUAAUGGACUUCAGAUACCAGGGCCCCGGGAUCACCUGGGUUAGCCUCUCCCACAGGAAGAUCCCUUACCCCUCAUCCCCUCUUCUUUUUGGUCCUUGGCUGGGUAGCAAAUUGGUGAGAAGAGCAGCCUAGUCUGUAAGAGUGCAGGGCAGCUGGAACCUUAGGCAGCUCCUCUCAUACCUACCGGCUCCACACCCUAACACUCUCCACCCUCUGCUCCAAACCAGUUCUUCUCUCUUGCGGUCGCACUAGUGUGGAAUUCUCGGGUGUCAAGG
B3: ENSMUSG00000028439.151|Fam219a (ssRNA)
RNA: GGGAGUUCUACAGUCCGACGAUCGCUUCGAUAUCCGCAUGCUAAAGGCUGGCCUCCUGUGCCCCAUUGCCAUUUCACCCUAGCUCAAAGUCCAGGAGCCAGGCUUCCAGAAAGGCUCUUCAAGAGCAAGCUUAAGGAAAUACAGUGAGCCAAGUGGCUGUAUGAUAUGGUAUGGUAUGGUAUGGUAUGGUAUGGUAUGGUAUGCACAUGUGUGUGCAUGUGUGUGUGCCUGUGUGUGUGCGUGUGCGUGUGUGUAUGUGUGUGCGUGUGUGUGUGUGUGUGUUGUACCCGAGUGUGUGUUGAGCUCUUGCGGUCGCACUAGUGUGGAAUUCUCGGGUGUCAAGG
B4: ENSMUSG00000028439.136|Fam219a (ssRNA)
RNA: GGGAGUUCUACAGUCCGACGAUCGCUUCGAUAUCCGCAUGCUAAACCAGUGCAUCUGUCUCUCUGCCUCAUCCCCACACCGCCCUGCCACCCCCAGUCUUCUGUCUAUUGGUUCCAGGCUGGAAGCAAGAGAUAAGGCUGGCCUCCUGUGCCCCAUUGCCAUUUCACCCUAGCUCAAAGUCCAGGAGCCAGGCUUCCAGAAAGGCUCUUCAAGAGCAAGCUUAAGGAAAUACAGUGAGCCAAGUGGCUGUAUGAUAUGGUAUGGUAUGGUAUGGUAUGGUAUGGUAUGGUAUGCACAUGUGUGCUCUUGCGGUCGCACUAGUGUGGAAUUCUCGGGUGUCAAGG
B5: ENSMUSG00000028439.150|Fam219a (ssRNA)
RNA: GGGAGUUCUACAGUCCGACGAUCGCUUCGAUAUCCGCAUGCUAAGAGAUAAGGCUGGCCUCCUGUGCCCCAUUGCCAUUUCACCCUAGCUCAAAGUCCAGGAGCCAGGCUUCCAGAAAGGCUCUUCAAGAGCAAGCUUAAGGAAAUACAGUGAGCCAAGUGGCUGUAUGAUAUGGUAUGGUAUGGUAUGGUAUGGUAUGGUAUGGUAUGCACAUGUGUGUGCAUGUGUGUGUGCCUGUGUGUGUGCGUGUGCGUGUGUGUAUGUGUGUGCGUGUGUGUGUGUGUGUGUUGUACCCGAGUGUGUCUCUUGCGGUCGCACUAGUGUGGAAUUCUCGGGUGUCAAGG
B6: ENSMUSG00000028439.152|Fam219a (ssRNA)
RNA: GGGAGUUCUACAGUCCGACGAUCGCUUCGAUAUCCGCAUGCUAGGCCUCCUGUGCCCCAUUGCCAUUUCACCCUAGCUCAAAGUCCAGGAGCCAGGCUUCCAGAAAGGCUCUUCAAGAGCAAGCUUAAGGAAAUACAGUGAGCCAAGUGGCUGUAUGAUAUGGUAUGGUAUGGUAUGGUAUGGUAUGGUAUGGUAUGCACAUGUGUGUGCAUGUGUGUGUGCCUGUGUGUGUGCGUGUGCGUGUGUGUAUGUGUGUGCGUGUGUGUGUGUGUGUGUUGUACCCGAGUGUGUGUUGAGCCUAUCCUCUUGCGGUCGCACUAGUGUGGAAUUCUCGGGUGUCAAGG
B7: ENSMUSG00000028439.148|Fam219a|134:138;144:178;183:190;193:202;205:214;216:220;222:238;240:257 (ssRNA)
RNA: GGGAGUUCUACAGUCCGACGAUCGCUUCGAUAUCCGCAUGCUAAGGCUGGAAGCAAGAGAUAAGGCUGGCCUCCUGUGCCCCAUUGCCAUUUCACCCUAGCUCAAAGUCCAGGAGCCAGGCUUCCAGAAAGGCUCUUCAAGAGCAAGCUUAAGGAAAUACAGUGAGCCAAGUGGCUCAUACAUAUGCAUACCAUACCAUACCAUACCAUACCAUACCAUACCACAACACACACCAACACACACACCCACACACACACCCACACCCACACACAUACACACACCCACACACACACACACACAUGUCUCUUGCGGUCGCACUAGUGUGGAAUUCUCGGGUGUCAAGG
B8: ENSMUSG00000028439.149|Fam219a (ssRNA)
RNA: GGGAGUUCUACAGUCCGACGAUCGCUUCGAUAUCCGCAUGCUAGAAGCAAGAGAUAAGGCUGGCCUCCUGUGCCCCAUUGCCAUUUCACCCUAGCUCAAAGUCCAGGAGCCAGGCUUCCAGAAAGGCUCUUCAAGAGCAAGCUUAAGGAAAUACAGUGAGCCAAGUGGCUGUAUGAUAUGGUAUGGUAUGGUAUGGUAUGGUAUGGUAUGGUAUGCACAUGUGUGUGCAUGUGUGUGUGCCUGUGUGUGUGCGUGUGCGUGUGUGUAUGUGUGUGCGUGUGUGUGUGUGUGUGUUGUACCCGACUCUUGCGGUCGCACUAGUGUGGAAUUCUCGGGUGUCAAGG
B9: ENSMUSG00000061578.707|Ksr2|13:17 (ssRNA)
RNA: GGGAGUUCUACAGUCCGACGAUCGCUUCGAUAUCCGCAUGCUACCUGUAGUCUCUACACACAUCUUCUUCUAAGACCACUAAUAACACCGCCUUUCUCCUUGAUCCGGGCCUCAGACCUCUUCAGAGAUUCUUUCUCUGAAUGUACGUGGGGGACUCCAACAGAUGUUGGGAGAAGACUCAAUAUGAGCAUACGGGGUCAUUGUUCAAUCCUGUAUCAAGACCUUGGAGUUGUCUAAGGCUGUGGGUUUUAAAUACCUGCUGCAGGCCUCCCAUCUCUGGCUCUUUGUUUCCACUCUGGCCCACUCUUGCGGUCGCACUAGUGUGGAAUUCUCGGGUGUCAAGG
B10: ENSMUSG00000061578.929|Ksr2|22:26 (ssRNA)
RNA: GGGAGUUCUACAGUCCGACGAUCGCUUCGAUAUCCGCAUGCUACAAGGGUGUUUAGAGUAGGCACACACGAAGUAUCAAUAAGGUUAUUGAGAUGAGGAUUUAGAAAGAUCCAUGUAUAAAAGGUCUAGAAGGAUGAAGAUCUAAAACAAGAAGACUGCAUGUUAACGCUCCUGCCACUGUUGCCCCUUCCUUUACCCUUGGCAGACAUUGCUAAUCAAUCUCAGCACAGUUUCCAACCACAGUCAUAGAACAUUUGCCACAAAGGCCCUGGAUGUGACUAUAUGUGCUGAGAAGGGAAGGUACUCUUGCGGUCGCACUAGUGUGGAAUUCUCGGGUGUCAAGG
B11: ENSMUSG00000028439.103|Fam219a (ssRNA)
RNA: GGGAGUUCUACAGUCCGACGAUCGCUUCGAUAUCCGCAUGCUAAUACCUAUUUGUGUUUUCCCCUCAUCUCCAGAUGGGAAGCCUGGCAGCGCUGUCCAAAGGGAUACUGUCUCUCCAUUAGAUAACUCCUUCCACUGUCUCCCUCCCCCGCUUUCUUACUUUCUGAGGGUUGGGAAGGUAAGAUGGGCCUUAGAGAGAAGCCAGGUUUGGGGAUGGUAUGACCUGUUCUCACCGGUCUCUAACCAGUGCAUCUGUCUCUCUGCCUCAUCCCCACACCGCCCUGCCACCCCCAGUCUUCUGUCCUCUUGCGGUCGCACUAGUGUGGAAUUCUCGGGUGUCAAGG
B12: ENSMUSG00000028439.89|Fam219a|94:98 (ssRNA)
RNA: GGGAGUUCUACAGUCCGACGAUCGCUUCGAUAUCCGCAUGCUAGGGUUUUGAGAAGAAAAGGAUCCAAGCAAUGGGGGCAGUUCUCACACCUCAGAGCCCCUCUCCCCAAACCCUGUGCCAGCCCAUAUACCUAUUACACAUUUCCCCUCAUCUCCAGAUGGGAAGCCUGGCAGCGCUGUCCAAAGGGAUACUGUCUCUCCAUUAGAUAACUCCUUCCACUGUCUCCCUCCCCCGCUUUCUUACUUUCUGAGGGUUGGGAAGGUAAGAUGGGCCUUAGAGAGAAGCCAGGUUUGGGGAUGGUACUCUUGCGGUCGCACUAGUGUGGAAUUCUCGGGUGUCAAGG
B13: ENSMUSG00000029636.86|Wasf3 (ssRNA)
RNA: GGGAGUUCUACAGUCCGACGAUCGCUUCGAUAUCCGCAUGCUAUUCCUGUUUCUUCCCUUUGCAAAUUGAAUUCCAGGUAGAUAUGGUUGUAGAGGGGAAAGUUUAACAAAUCAGAAUGAAAUGUUUGUCUGUUUGCACACUGGGCCUGGUGGCCUCCAAGGAAAUGUGUACGAUCGUUUGCUUUCUCUAUCUUGGCGCUUGCAACCGAGAGCGGCCAUUUUUAUGAGGGGAGCCCUGUGGGUACUCAUGUGGAAAGUGCCCACUGACUUUGGCAGAUGGAGUUCACUUUCAUGGCUAGCCCUCUCUUGCGGUCGCACUAGUGUGGAAUUCUCGGGUGUCAAGG

biological target: TDP-43 (Homo sapiens, UniProt Q13148 1-414); assay: RNA Bind-n-Seq with designed 260-mer pool; 25 mM Tris-HCl, 150 mM KCl, 3 mM MgCl2, BSA (printed 500 mg/mL), 20 units/mL SUPERase IN; pH not stated; 500 nM RNA pool, 1 h, 4 C; TDP-43 5, 50, 500 nM; high values mean tight binding; settings: protein: recombinant; tags: SBP (GST cleaved off with PreScission; pGEX-GST-SBP)
Outline: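 An in vitro-transcribed pool of 260-nt 3′ UTR oligos (500 nM) was incubated for 1 h at 4 °C with recombinant SBP-tagged TDP-43 at 5, 50 or 500 nM held on streptavidin beads. The buffer contained 25 mM Tris-HCl, 150 mM KCl, 3 mM MgCl2, BSA and SUPERase IN. Biotin-eluted bound RNA was sequenced, and binding, R, is each oligo's normalized read abundance in the bound sample over that in input.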

TDP-43, sequence (Q13148 whole entry): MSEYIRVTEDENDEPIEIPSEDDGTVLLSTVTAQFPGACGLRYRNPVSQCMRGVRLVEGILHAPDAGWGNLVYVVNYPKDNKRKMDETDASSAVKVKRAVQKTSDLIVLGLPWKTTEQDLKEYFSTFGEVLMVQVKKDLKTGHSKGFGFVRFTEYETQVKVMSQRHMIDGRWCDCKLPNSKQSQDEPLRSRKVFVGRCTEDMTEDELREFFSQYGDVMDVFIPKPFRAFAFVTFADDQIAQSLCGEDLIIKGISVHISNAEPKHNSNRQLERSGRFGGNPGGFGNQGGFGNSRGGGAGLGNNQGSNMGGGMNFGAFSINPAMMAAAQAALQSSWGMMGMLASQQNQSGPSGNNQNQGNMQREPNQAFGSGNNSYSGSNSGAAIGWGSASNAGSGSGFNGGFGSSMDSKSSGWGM

Binder | binding signal
B1 | 1 R (bound/input frequency ratio)
B2 | 1.04 R (bound/input frequency ratio)
B3 | 6.07 R (bound/input frequency ratio)
B4 | 1.84 R (bound/input frequency ratio)
B5 | 7.17 R (bound/input frequency ratio)
B6 | 7.8 R (bound/input frequency ratio)
B7 | 4.64 R (bound/input frequency ratio)
B8 | 6.67 R (bound/input frequency ratio)
B9 | 0.284 R (bound/input frequency ratio)
B10 | 1.18 R (bound/input frequency ratio)
B11 | 0.421 R (bound/input frequency ratio)
B12 | 0.538 R (bound/input frequency ratio)
B13 | 3.02 R (bound/input frequency ratio)
